Data on 40 molecules can be found in PubChem BioAssay (EPA / NIEHS).

Structures are written as SMILES. Results filed as inconclusive are left out. The source made the active and inactive calls. The calls were made as follows: active = hit-call score of the fitted dose curve at least 0.9, where 1 is the maximum; inconclusive = response in the unintended direction; inactive = score below 0.9.

A word on the AC50: it is the midpoint of the concentration-response curve, whichever way the signal moves.

Read-out in this assay: ABC Transporter (ABCB1), ABCB1 (gene 5243)
As to the kind of experiment: CLD_ABCB1_24hr: CellzDirect (CLD) Gene Expression Assay for ABC Transporter (ABCB1) at 24 hours (AID 2283684).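 As to AC50: potency for increase in ABCB1 mRNA relative to DMSO vehicle.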 As for the experimental part:
CLD_24hr is a cell-based, multiplexed-readout assay that uses hepatocyte, a human liver primary cell, with measurements taken at 24 hours after chemical dosing in a 96-well plate.CLD_ABCB1_24hr is one of 16 assay component(s) measured or calculated from the CLD_24hr assay. It is designed to make measurements of mRNA induction, a form of inducible reporter, as detected with chemiluminescence signals by Quantitative Nuclease Protection Assay (qNPA) technology.Data from the assay component CLD_ABCB1_24hr was analyzed at the endpoint, CLD_ABCB1_24hr, in the positive analysis fitting direction relative to DMSO as the negative control and baseline of activity. Using a type of inducible reporter, gain-of-signal activity can be used to understand changes in the reporter gene as they relate to the gene ABCB1. Furthermore, this assay endpoint can be referred to as a primary readout. To generalize the intended target to other relatable targets, this assay endpoint is annotated to the transporter intended target family, where subfamily is ABC transporter.
Human hepatocyte cultures were treated daily for two consecutive days with fresh dosing solutions containing appropriate concentrations of the 320 ToxCast chemicals (chemical identities were blinded to CellzDirect and other ToxCast collaborators), vehicle control (0.2% DMSO), and positive control inducers as summarized in Table 1. Due to the large number of treatment groups and chemicals examined, the ToxCast chemicals were divided into two groups (spanning two independent cultures of hepatocytes from separate donor preparations (Hu778: ToxCast plates 1 and 2; Hu776: ToxCast plates 3 and 4). Each preparation of human hepatocyte cultures was treated with respective vehicle control, medium only control, set of six positive controls/reference chemicals for the five hepatic receptor pathways, and a subset of eight of the ToxCast chemicals (indoxacarb, pyrithiobac-sodium, norflurazon, cyhalofop-butyl, methomyl, thiram, acetochlor, and propiconazole). These replicate data, coupled with internal replicates designed within the blinded ToxCast chemical library, provided additional data to evaluate interindividual differences between hepatocyte preparations and their potential impact on chemical profiles.Cell morphology and integrity were evaluated using phase-contrast microscopy as an indicator of hepatocyte cell health (Tyson & Green, 1987). Cultures for each treatment group (i.e., media, vehicle [0.2% DMSO], positive control inducers [multiple concentrations], and the ToxCast chemicals [multiple concentrations]) were observed and cell morphology was assessed relative to vehicle control cultures at each harvest time point (0, 6, 24, or 48 h). […] Images were evaluated at the conclusion of the study to assess changes in cell integrity and account for the effects of chemical exposure on uncharacteristic changes in concentration-dependent gene expression profiles. The results from these determinations of apparent cytotoxicity were annotated (yes/no) alongside the corresponding qNPA data for reference.At the conclusion of each treatment period, hepatocyte cultures (96-well) were washed with 1 volume of HBSS, lysed by addition of 25 ul ArrayPlate lysis buffer (HTG, Tucson, AZ), and 70 ul/well of Denaturation Oil, denatured by incubation at 95C for 10 min, and frozen at approximately -70C until analysis by nuclease protection assay (qNPA) (Roberts et al., 2007). For qNPA analysis, cell lysates were thawed at 50C for approximately 30 min, qNPA probes were added, and samples were incubated at 95C for 10 min to begin the detection process by denaturing the target RNA, dissociating the duplexes and secondary structure hybridization. At the conclusion of the hybridization period, S1 nuclease reagent was added to each sample to digest all nonprotected nucleotides at 50C for 60-90 min. […]
Consider `CNC(=O)CSP(=S)(OC)OC`, for which the result was inactive.
Turning to `O=[N+]([O-])/N=C1\NCCN1Cc1ccc(Cl)nc1`, the molecule was called inactive.
The same measure, in the same setting: the entry for `N#Cc1c(Cl)c(Cl)c(Cl)c(C#N)c1Cl` is “inactive”; for `CCN(CC)C(=O)SCc1ccc(Cl)cc1` it is “inactive”.
The same measure, in the same setting: the entry for `N#CN` is “inactive”; for `[2H]C1([2H])[n+]2ccccc2-c2cccc[n+]2C1([2H])[2H]` it is “inactive”; for `CCOc1nc(NC)nc(NC(=O)NS(=O)(=O)c2ccccc2C(=O)OC)n1` it is “inactive”.
Same read-out and setting: the entry for `CCC(C)Nc1c([N+](=O)[O-])cc(C(C)(C)C)cc1[N+](=O)[O-]` (stereo not given) is “inactive”.
Take `CC1(C)C(C=C(Cl)Cl)C1C(=O)OC(C#N)c1ccc(F)c(Oc2ccccc2)c1` (stereo not given): the molecule was classed as inactive.
Same read-out and setting: the entry for `C#CCN1C(=O)COc2cc(F)c(N3C(=O)C4=C(CCCC4)C3=O)cc21` is “inactive”; for `Clc1ccccc1-c1nnc(-c2ccccc2Cl)nn1` it is “inactive”.
In the case of `CCCN(CCOc1c(Cl)cc(Cl)cc1Cl)C(=O)n1ccnc1`, the AC50 is 32.7 µM (active).
Take `COc1nn(CSP(=S)(OC)OC)c(=O)s1`: the result was inactive.
Same read-out and setting: as for `CCc1ccc(C(=O)NN(C(=O)c2cc(C)cc(C)c2)C(C)(C)C)cc1`, the entry is “inactive”; as for `O=[N+]([O-])c1c(Cl)c(Cl)c(Cl)c(Cl)c1Cl`, “inactive”; as for `COP(=O)(OC)OC=C(Cl)Cl`, “inactive”.
On the same count and under the same terms, the entry for `CC(C)(C)C(O)C(Oc1ccc(Cl)cc1)n1cncn1` (stereo not given) is “inactive”.
Same read-out and setting: the entry for `CC(C)OC(=O)Nc1cccc(Cl)c1` is “inactive”; for `O=C(O)C(F)(F)C(F)(F)C(F)(F)C(F)(F)C(F)(F)C(F)(F)C(F)(F)F` it is “inactive”; for `Cc1[nH]c(=O)n(C(C)(C)C)c(=O)c1Cl` it is “inactive”.
For the molecule `CCOC1Oc2ccc(OS(C)(=O)=O)cc2C1(C)C` (stereo not given), the outcome was inactive.
In the case of `ClC1C(Cl)C(Cl)C(Cl)C(Cl)C1Cl` (stereo not given), the call was inactive.
Still for that read-out and setting: the entry for `CC(C)N(C(=O)COc1nnc(C(F)(F)F)s1)c1ccc(F)cc1` is “inactive”; for `COc1cc(OC)nc(NC(=O)NS(=O)(=O)c2cc(NC=O)ccc2C(=O)N(C)C)n1` it is “inactive”; for `COP(=S)(OC)Oc1ccc([N+](=O)[O-])cc1` it is “inactive”.
On the same count and under the same terms, as for `CCS(=O)(=O)c1cccnc1S(=O)(=O)NC(=O)Nc1nc(OC)cc(OC)n1`, the entry is “inactive”.
As for `C[C@H]1[C@H](c2ccc(Cl)cc2)SC(=O)N1C(=O)NC1CCCCC1`, the AC50 was 35.2 µM (active).
As for `CCCN(CCC)c1c([N+](=O)[O-])cc(C(F)(F)F)cc1[N+](=O)[O-]`, the outcome was inactive.
On the same count and under the same terms, the entry for `CNC(=O)Oc1cccc(N=CN(C)C)c1` is “inactive”; for `COC(=O)c1ccccc1S(=O)(=O)NC(=O)N(C)c1nc(C)nc(OC)n1` it is “inactive”.
For the molecule `CC[C@H](C)[C@H]1O[C@]2(C=C[C@@H]1C)C[C@@H]1C[C@@H](C/C=C(\C)[C@@H](O[C@H]3C[C@H](OC)[C@@H](O[C@H]4C[C@H](OC)[C@@H](O)[C@H](C)O4)[C@H](C)O3)[C@@H](C)/C=C/C=C3\CO[C@@H]4[C@H](O)C(C)=C[C@@H](C(=O)O1)[C@]34O)O2` (tested in a mixture with another compound), the AC50 was 5.84 µM (active).
Turning to `CN1CSC(=S)N(C)C1`, the outcome was inactive.
Same read-out and setting: as for `O=C(NC(=O)c1c(F)cccc1F)Nc1ccc(OC(F)(F)C(F)OC(F)(F)F)c(Cl)c1` (stereo not given), the entry is “inactive”; as for `CCC(C)(NC(=O)c1cc(Cl)c(C)c(Cl)c1)C(=O)CCl` (stereo not given), “inactive”.
In the case of `CC(C)(C)C(O)/C(=C\c1ccc(Cl)cc1Cl)n1cncn1` (stereo not given), the AC50 is 29.4 µM (active).
As for `O=C1c2ccccc2C(=O)N1SC(Cl)(Cl)Cl`, the molecule was called inactive.
Same read-out and setting: the entry for `Cc1cc(C)nc(NC(=O)NS(=O)(=O)c2ccccc2C(=O)OC2COC2)n1` is “inactive”; for `COC(=O)c1ccccc1CS(=O)(=O)NC(=O)Nc1nc(OC)cc(OC)n1` it is “inactive”; for `O=C(O)COc1ccc(Cl)cc1Cl` it is “inactive”.
For `COC(=O)c1ccccc1S(=O)(=O)NC(=O)Nc1nc(C)nc(OC)n1`, the outcome was inactive.
